Screens as filed in PubChem.
Most compounds without a hit are left out; they make up all but 5.5% or so of the library.
Sfp inh: Sfp phosphopantetheinyl transferase inhibition; Q9F4F7; Biochemical Sfp PPTase activity, qHTS; Potency, µM, usual class: inhibitors; hit rate 3.5% among 310,000;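 note: the enzyme is Sfp with the accession as filed and its product quenches rhodamine fluorescence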
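Sfp 15 nM + cpd, 15 min RT; start w/ rhodamine-CoA 5 uM, BHQ-2-YbbR 12.5 uM (final); 50 mM Hepes pH 7.6, 10 mM MgCl2, 0.01% NP-40, 0.01% BSA; read 525/598 nm at 0 and 30 min.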
ELG1 repair inh: blocks ELG1-dependent DNA repair in HEK293T cells; HEK293T ELG1-luciferase reporter, luminescence, 16 h; DNA damage induced by 5-fluorouridine; Potency, µM (series often up to 46.1 µM), most hits filed as inhibitors; hit rate 2.3% among 330,000; note: nearly all actives have a fitted effect of over 55% in size
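5-Fluorouridine DNA damage + compound/DMSO, 2,000 cells/well, 16 h, 37 °C/5% CO2. ONE-Glo, 30 min RT, luminescence. Readout = decrease in reporter signal.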
Giardia kill: kills Giardia lamblia; Giardia lamblia trophozoite viability; activity change, % at 7.66 µM, hits read low; hit rate 0.15% among 340,000; in the data active = activity change below about -80%; inconclusive = between about -30% and that limit;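 note: parasites exposed to compound for two days anaerobically before the ATP read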
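Killing of trophozoites was scored by loss of ATP luminescence after a 48 hrs anaerobic exposure to compounds at 37 deg C, using 100 cells per well.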
Coupling enz: coupling enzyme interference in Giardia aldolase counter-screen. coupling enzyme system counterscreen, AmpLite Red fluorescence. activity change, negative = inhibition, % at 58.2 µM, hits read low. hit rate 0.67% among 290,000. AID 2472; in the data active = activity change below about -30%
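First, compound is pin-transferred into glyceraldehyde-3-phosphate coupling-enzyme reagent at 57.5 uM final and held 10 min at RT. Next, substrate, coupling system and AmpLite Red are added. After 20 min RT, fluorescence (525/598 nm) is read.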
Large screens that a line does not name were inactive; ! = not active in a repeat. Unless noted, calls come from the whole dose curve; as a rule, active = well fitted curve in the direction sought with a large enough effect; inconclusive = small, poorly fitted or top-dose-only effect, or another doubt; inactive = no such curve, though single readings can be large; an effect the other way counts as inactive or inconclusive.

O=C(CNC(=O)c1ccc(Cl)cc1Cl)OCCOc1ccccc1F	none (no result: Sfp inh, Coupling enz)
COc1ccc(C(=O)N/N=C(\C)c2ccc3c(c2)C2C=CCC2C(c2ccccc2)N3)cc1 (stereo not given)	Sfp inh 79µM, ELG1 repair inh inconclusive
CC1CCc2c(sc3[nH]c(=S)n(C)c(=O)c23)C1 (stereo not given)	Sfp inh 79µM, ELG1 repair inh inconclusive
Cc1[nH]n(C(N)=S)c(=O)c1C(c1ccccc1)C(C#N)C#N (stereo not given)	ELG1 repair inh inconclusive
CS(=O)(=O)c1cc([N+](=O)[O-])c(Sc2nc3ccccc3[nH]2)c([N+](=O)[O-])c1	Sfp inh 13µM, Coupling enz -41
Cc1ccc(NS(=O)(=O)c2cccc(C(=O)N/N=C/c3c(C)nn(-c4ccccc4)c3N3CCCC3)c2)c(C)c1	ELG1 repair inh inconclusive
CC(C)[C@H](NC(=O)c1ccc([N+](=O)[O-])cc1Cl)C(=O)N1CCN(C/C=C/c2ccccc2)CC1	ELG1 repair inh 13µM (no result: Sfp inh, Coupling enz)
CCN(c1ccccc1)S(=O)(=O)c1ccc(Cl)c(NC(=O)COC(=O)c2cc(O)c3ccccc3c2O)c1	Sfp inh 44.7µM, Coupling enz -30.7 (no result: Giardia kill)
Cc1cc(C)c2sc(NC(=O)c3ccc([N+](=O)[O-])o3)nc2c1	ELG1 repair inh inconclusive, Giardia kill -81.2
CC(C)Cn1c2c(c(O)c(C(=O)Nc3ncccc3O)c1=O)CCCC2	ELG1 repair inh inconclusive, Coupling enz -37
CC(C)(C)C(=O)NCCCc1nc2ccccc2n1CCCOc1ccc(Cl)cc1	ELG1 repair inh 23µM
COc1cc2cc(C#N)c(SCC(=O)Nc3cc(C)on3)nc2cc1OC	none
COc1ccc(C(=O)n2cc(C(=O)c3cc(C)ccc3O)cn2)cc1	ELG1 repair inh inconclusive
Cc1ccc(C)c(NC(=O)c2ccc3ccccc3n2)c1	ELG1 repair inh inconclusive
CC(C)COC(=O)NCC12C=CC(O1)C1C(=O)N(c3ccc(Cl)cc3)C(=O)C12 (stereo not given)	Sfp inh 13µM
CCOc1ccc(OCC)c(NC(=O)CN2CCN(c3cccc(C)c3)CC2)c1	Sfp inh 25µM, ELG1 repair inh inconclusive
O=C(c1cc(C(=O)NCCc2ccccc2)c(=O)n(CCc2ccccc2)c1)c1cc(Cl)ccc1O	ELG1 repair inh 23µM
COc1ccc(C(=O)N2CCC3(CCCN(C(=O)Nc4cccc(C#N)c4)C3)CC2)cc1	none (no result: ELG1 repair inh, Giardia kill)
O=C(CCc1ccc(S(=O)(=O)NCCc2ccccc2)cc1)Nc1ccc2c(c1)OCO2	none
COc1ccc2nc(NC(=O)c3ccccc3[N+](=O)[O-])sc2c1	none
O=[N+]([O-])c1ccc(NC(=S)NCCc2ccccc2)cc1	ELG1 repair inh inconclusive
Cc1ccccc1-c1nnc(SCC(=O)NC2CCCC2)o1	none
CC(=O)OCC(=O)Nc1ccc([N+](=O)[O-])cc1Cl	none
OCC1OC([S-])[C@H](O)C(O)C1O.[Au+] (stereo not given in full)	Sfp inh 2.2µM (no result: ELG1 repair inh, Giardia kill)
COc1ccc(CNc2ccccc2SC)cc1OC	Sfp inh 56µM, ELG1 repair inh inconclusive
COCCn1c(=O)c(-c2ccc(F)cc2)nc2cnc(Oc3ccccc3)nc21	none (no result: ELG1 repair inh, Giardia kill)
CC(C)c1ccc2[nH]c(O)c(N=NC(=O)c3cccc(S(=O)(=O)N4CCCCC4)c3)c2c1	ELG1 repair inh 10µM
O=C1c2ccccc2C(=O)N1/N=C/c1ccc(O)c(O)c1O	Sfp inh 7.9µM, Coupling enz -68
CCCCn1c(=O)c(-[n+]2ccccc2)c([O-])c2ccccc21	Sfp inh 14µM
COc1cc(/C=N/Nc2nc(N3CCCC3)nc(N3CCCC3)n2)ccc1O	ELG1 repair inh inconclusive
N#Cc1ccc(NC(=O)c2nc(-c3ccccc3)n(-c3ccccc3)n2)cc1	Coupling enz -38
CCOC(=O)c1ccc(COC(=O)c2ccc3c(c2)-c2ccccc2C3=O)cc1	none
CC1(C)CC(=O)c2c(oc3cc(O)c(O)cc23)C1	Sfp inh 56.2µM, Coupling enz -61.7!
CC(C)C[C@H](NC(=O)[C@H](CCCCN)NC(=O)CNC(=O)[C@H](CC(C)C)NC(=O)[C@@H](N)C(C)C)C(=O)N[C@@H](CO)C(=O)N[C@@H](CCC(N)=O)C(=O)N[C@@H](CCC(=O)O)C(=O)N[C@@H](CC(C)C)C(=O)N[C@@H](Cc1cnc[nH]1)C(=O)N[C@@H](CCCCN)C(=O)N[C@@H](CC(C)C)C(=O)N[C@@H](CCC(N)=O)C(=O)N[C@H](C(=O)N[C@@H](Cc1ccc(O)cc1)C(=O)N1CCC[C@H]1C(=O)N[C@@H](CCCNC(=N)N)C(=O)N[C@H](C(=O)N[C@@H](CC(N)=O)C(=O)N[C@H](C(=O)NCC(=O)N[C@@H](CO)C(=O)NCC(=O)N[C@H](C(=O)N1CCC[C@H]1C(N)=O)[C@@H](C)O)[C@@H](C)O)[C@@H](C)O)[C@@H](C)O	none (no result: ELG1 repair inh, Giardia kill)
Nc1nc(=S)ss1	none (no result: Sfp inh, ELG1 repair inh, Coupling enz)
COc1ccc2cnnc(SCC(=O)Nc3ccccc3)c2c1OC	ELG1 repair inh inconclusive
CCOc1ccc(/C(C)=N\NC(=O)Cc2ccccc2)cc1	Giardia kill inconclusive
COC(=O)c1ccc(/C=C/c2ccc3cccc(OC)c3n2)cc1	Sfp inh 44.7µM, ELG1 repair inh inconclusive
O=C(Nc1ccc2[nH]ccc2c1)c1ccc(F)cc1	ELG1 repair inh inconclusive, Giardia kill -83
O=C(N=Nc1c(O)[nH]c2ccc(Br)cc12)c1cc(-c2cccs2)nc2ccccc12	Sfp inh inconclusive
C/C(=N\NC(=O)c1ccc(N/N=C(\C)c2ccc(O)cc2)cc1)c1ccc(O)cc1	ELG1 repair inh 8.2µM
O=C(NC1CCCCC1)C(c1cccnc1)N(C(=O)c1csnn1)c1ccccc1F (stereo not given)	none
Cc1ccc(-c2nc3ccccc3nc2NN)cc1	Sfp inh 14µM, ELG1 repair inh inconclusive
Cn1c(SCC(=O)Nc2ccc(NC(=O)c3cccc(F)c3)cc2)nnc1-c1ccncc1	ELG1 repair inh inconclusive
CC(C)CNC(=O)CSc1n[nH]c(=O)n1CCc1ccccc1	none
CC(Oc1cccnc1[N+](=O)[O-])C(=O)N1CCc2ccccc21 (stereo not given)	none (no result: Sfp inh, Coupling enz)
COc1ccc(-c2ccc([C@H]3[C@@H]4C=CCC[C@@]4(C)C(=O)N3Cc3ccccc3)c(F)c2)cc1OC	Sfp inh 20µM, ELG1 repair inh inconclusive, Giardia kill inconclusive
Cc1nc2ccccc2c2oc(C(=O)NCC3COc4ccccc4O3)cc12 (stereo not given)	ELG1 repair inh 14.6µM
CCOc1ccc(C(=O)CC(Sc2ccc(C)cc2)C(=O)O)cc1 (stereo not given)	Sfp inh 35µM
Cc1ccc(/C=N/NC(=O)c2cccc(S(=O)(=O)Nc3ccccc3Cl)c2)s1	Coupling enz -33.6
O=C(COC(=O)c1ccc2[nH]c3c(c2c1)CCCC3)Nc1ccccc1Cl	ELG1 repair inh inconclusive
COc1ccc(CC(=O)Nc2ccncc2Cl)cc1	none (no result: Coupling enz)
O=[N+]([O-])c1c(NCCCO)cc(Sc2ccc(Cl)cc2)c2nonc12	none
CCOC(=O)c1c(N)sc(C(=O)Nc2ccccc2)c1C	Sfp inh 20µM, ELG1 repair inh inconclusive, Giardia kill inconclusive
O=C(Nc1cc(OC(=O)C(F)(F)F)c2nonc2c1OC(=O)C(F)(F)F)C(F)(F)F	none (no result: Sfp inh, ELG1 repair inh, Coupling enz)
CCN1C=C(Cc2ccc(OC)cc2)C2=C(C1)C(c1ccc(OC)cc1)C(C#N)=C(N)O2 (stereo not given)	ELG1 repair inh 21µM
CCC1S/C(=C(\C#N)C(=O)NCc2ccco2)N(c2ccc(F)cc2)C1=O (stereo not given)	Sfp inh 25µM
COc1cc(OC)c(N(C)S(=O)(=O)c2cccc(C(=O)NC3=NCCS3)c2)cc1Cl	ELG1 repair inh 16µM
S=c1[nH]cc(-c2ccccc2)n1-c1ccccc1Cl	Sfp inh inconclusive
COc1cccc(C2=NOC(C(=O)Nc3cc(OC)c(OC)c(OC)c3)C2)c1 (stereo not given)	ELG1 repair inh 18µM
O=C(COC(=O)c1ccc(O)cc1)NC1CCCCCC1	ELG1 repair inh inconclusive (no result: Sfp inh, Coupling enz)
FC(F)Oc1ccc(-c2csc(=Nc3cccnc3)n2CC2CCCO2)cc1 (stereo not given)	ELG1 repair inh inconclusive
COCCNC(=O)CCSc1nc(-c2ccc(OC)cc2)cc(C(F)(F)F)n1	ELG1 repair inh inconclusive
